Tests used:
Test in all cases: DAPPL (digital affinity profiling via proximity ligation, sequencing); 10 mM Tris-HCl pH 7.5, 50 mM NaCl, 1 mM DTT, 4% glycerol, room temperature, 30 min; GST-TFs on glutathione beads, 16-mer random dsDNA library, 0.1% formaldehyde crosslink after washing; high values mean tight binding
FLI1 = biological target: T1, FLI1 (Homo sapiens, UniProt Q01543 1-452); details: protein: recombinant; tags: N-terminal GST; dsDNA, one strand shown
T1 sequence: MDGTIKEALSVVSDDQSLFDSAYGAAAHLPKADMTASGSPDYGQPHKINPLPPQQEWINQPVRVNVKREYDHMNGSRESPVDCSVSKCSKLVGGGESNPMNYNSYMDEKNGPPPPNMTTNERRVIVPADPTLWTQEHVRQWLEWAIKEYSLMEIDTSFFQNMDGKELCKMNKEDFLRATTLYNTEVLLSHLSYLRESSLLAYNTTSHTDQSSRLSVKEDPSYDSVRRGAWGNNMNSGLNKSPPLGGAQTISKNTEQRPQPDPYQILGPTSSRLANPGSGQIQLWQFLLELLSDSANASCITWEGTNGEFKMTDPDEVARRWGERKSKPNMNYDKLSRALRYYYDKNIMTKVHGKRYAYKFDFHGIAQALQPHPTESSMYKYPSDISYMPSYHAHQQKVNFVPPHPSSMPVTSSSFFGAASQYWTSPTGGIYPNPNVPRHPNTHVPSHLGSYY
Procedure, shortened: (§1)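 A tag-only sample was pooled with DNA-barcoded human transcription factors that had been expressed in yeast as GST fusions and captured on glutathione beads. The pools were incubated for 30 min at room temperature with 200 nmole of a random double-stranded 16-mer DNA library in Tris/NaCl/DTT/glycerol buffer, then washed, crosslinked with 0.1% formaldehyde, proximity-ligated (BsaI/T4 ligase, 1 h, 37 °C), PCR-amplified and sequenced on an Illumina NextSeq500. Binding signal is each hexamer's read frequency for a factor divided by its frequency for the tag-only sample.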

ELK1 = biological target: T2, ELK1 (Homo sapiens, UniProt P19419 1-428); details: protein: recombinant; tags: N-terminal GST; dsDNA, one strand shown
T2 sequence: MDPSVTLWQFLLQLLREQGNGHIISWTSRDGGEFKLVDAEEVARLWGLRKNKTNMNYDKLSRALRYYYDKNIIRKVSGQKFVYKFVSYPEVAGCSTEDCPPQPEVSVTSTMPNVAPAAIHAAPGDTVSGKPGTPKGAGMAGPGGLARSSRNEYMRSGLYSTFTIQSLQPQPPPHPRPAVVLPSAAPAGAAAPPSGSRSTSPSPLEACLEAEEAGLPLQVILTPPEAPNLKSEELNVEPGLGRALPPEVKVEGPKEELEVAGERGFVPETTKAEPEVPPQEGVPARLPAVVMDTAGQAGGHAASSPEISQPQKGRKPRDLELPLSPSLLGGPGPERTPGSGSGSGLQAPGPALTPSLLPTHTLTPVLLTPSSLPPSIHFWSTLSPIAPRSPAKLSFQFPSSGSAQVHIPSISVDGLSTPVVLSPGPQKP
Procedure, shortened: as §1

GABPA = biological target: T3, GABPA (Homo sapiens, UniProt Q06546 1-454); details: protein: recombinant; tags: N-terminal GST; dsDNA, one strand shown
T3 sequence: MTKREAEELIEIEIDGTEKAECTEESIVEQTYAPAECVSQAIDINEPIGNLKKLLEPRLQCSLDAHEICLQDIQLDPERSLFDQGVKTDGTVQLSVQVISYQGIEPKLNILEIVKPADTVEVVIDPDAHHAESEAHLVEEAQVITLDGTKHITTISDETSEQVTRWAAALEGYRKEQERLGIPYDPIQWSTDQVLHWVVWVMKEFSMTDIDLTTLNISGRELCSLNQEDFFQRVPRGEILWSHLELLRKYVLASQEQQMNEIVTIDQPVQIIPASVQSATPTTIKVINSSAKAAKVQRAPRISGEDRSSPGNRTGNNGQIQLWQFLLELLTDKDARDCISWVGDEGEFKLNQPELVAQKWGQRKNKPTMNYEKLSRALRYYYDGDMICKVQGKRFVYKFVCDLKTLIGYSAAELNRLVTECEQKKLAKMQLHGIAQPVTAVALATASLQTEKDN
Procedure, shortened: as §1

ERG = biological target: T4, ERG (Homo sapiens, UniProt P11308 1-479); details: protein: recombinant; tags: N-terminal GST; dsDNA, one strand shown
T4 sequence: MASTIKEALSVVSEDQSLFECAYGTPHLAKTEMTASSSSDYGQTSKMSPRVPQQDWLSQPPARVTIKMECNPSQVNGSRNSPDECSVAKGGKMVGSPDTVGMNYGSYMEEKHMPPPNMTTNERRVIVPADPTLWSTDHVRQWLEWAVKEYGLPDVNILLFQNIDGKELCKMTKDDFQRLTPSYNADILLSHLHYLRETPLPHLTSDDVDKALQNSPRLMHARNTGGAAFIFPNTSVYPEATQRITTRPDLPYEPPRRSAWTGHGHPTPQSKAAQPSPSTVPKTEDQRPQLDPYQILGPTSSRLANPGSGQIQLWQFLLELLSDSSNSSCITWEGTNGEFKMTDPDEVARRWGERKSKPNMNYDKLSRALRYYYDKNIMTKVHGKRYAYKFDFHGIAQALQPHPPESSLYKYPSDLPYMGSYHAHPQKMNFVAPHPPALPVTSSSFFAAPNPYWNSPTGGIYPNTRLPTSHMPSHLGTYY
Procedure, shortened: as §1

ELF1 = ELF1 (Homo sapiens, UniProt P32519 1-619); details: protein: recombinant; tags: N-terminal GST; dsDNA, one strand shown
Procedure, shortened: as §1

EHF = biological target: T5, EHF (Homo sapiens, UniProt Q9NZC4 1-300); details: protein: recombinant; tags: N-terminal GST; dsDNA, one strand shown
T5 sequence: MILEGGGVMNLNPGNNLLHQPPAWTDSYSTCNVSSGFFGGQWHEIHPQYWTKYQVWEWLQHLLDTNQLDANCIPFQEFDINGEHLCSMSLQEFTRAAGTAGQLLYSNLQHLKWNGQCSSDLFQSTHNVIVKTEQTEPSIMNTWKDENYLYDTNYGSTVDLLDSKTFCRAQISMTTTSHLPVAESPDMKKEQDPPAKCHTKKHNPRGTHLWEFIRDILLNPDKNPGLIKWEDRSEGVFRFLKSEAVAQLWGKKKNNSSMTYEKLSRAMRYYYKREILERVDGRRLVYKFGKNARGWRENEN
Procedure, shortened: as §1

SPI1 = SPI1 (Homo sapiens, UniProt P17947 1-270); details: protein: recombinant; tags: N-terminal GST; dsDNA, one strand shown
Procedure, shortened: as §1

SPIB = SPIB (Homo sapiens, UniProt Q01892 1-262); details: protein: recombinant; tags: N-terminal GST; dsDNA, one strand shown
Procedure, shortened: as §1

ELK3 = biological target: T6, ELK3 (Homo sapiens, UniProt P41970 1-407); details: protein: recombinant; tags: N-terminal GST; dsDNA, one strand shown
T6 sequence: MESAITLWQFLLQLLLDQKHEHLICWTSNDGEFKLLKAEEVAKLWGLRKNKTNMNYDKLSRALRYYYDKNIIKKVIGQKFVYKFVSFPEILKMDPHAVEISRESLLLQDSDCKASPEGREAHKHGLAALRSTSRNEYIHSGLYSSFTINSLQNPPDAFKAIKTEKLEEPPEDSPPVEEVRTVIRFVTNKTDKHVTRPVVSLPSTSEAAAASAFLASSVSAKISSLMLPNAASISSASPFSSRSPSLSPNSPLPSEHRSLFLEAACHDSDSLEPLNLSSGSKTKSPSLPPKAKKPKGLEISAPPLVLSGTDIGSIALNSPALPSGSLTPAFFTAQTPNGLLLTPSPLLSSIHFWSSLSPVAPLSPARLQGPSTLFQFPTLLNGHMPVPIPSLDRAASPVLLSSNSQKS
Procedure, shortened: as §1

FEV = biological target: T7, FEV (Homo sapiens, UniProt Q99581 1-238); details: protein: recombinant; tags: N-terminal GST; dsDNA, one strand shown
T7 sequence: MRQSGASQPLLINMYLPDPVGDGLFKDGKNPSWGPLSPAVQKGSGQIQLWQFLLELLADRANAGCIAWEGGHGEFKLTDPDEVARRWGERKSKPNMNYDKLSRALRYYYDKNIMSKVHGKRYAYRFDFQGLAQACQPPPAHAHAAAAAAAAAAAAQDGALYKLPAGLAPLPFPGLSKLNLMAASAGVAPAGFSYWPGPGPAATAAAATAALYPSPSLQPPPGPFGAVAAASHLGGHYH
Procedure, shortened: as §1

ETV5 = ETV5 (Homo sapiens, UniProt P41161 1-510); details: protein: recombinant; tags: N-terminal GST; dsDNA, one strand shown
Procedure, shortened: as §1

HSF1 = HSF1 (Homo sapiens, UniProt Q00613 1-529); details: protein: recombinant; tags: N-terminal GST; chain copies: 3; dsDNA, one strand shown
Procedure, shortened: as §1

SPIC = biological target: T8, SPIC (Homo sapiens, UniProt Q8N5J4 1-248); details: protein: recombinant; tags: N-terminal GST; dsDNA, one strand shown
T8 sequence: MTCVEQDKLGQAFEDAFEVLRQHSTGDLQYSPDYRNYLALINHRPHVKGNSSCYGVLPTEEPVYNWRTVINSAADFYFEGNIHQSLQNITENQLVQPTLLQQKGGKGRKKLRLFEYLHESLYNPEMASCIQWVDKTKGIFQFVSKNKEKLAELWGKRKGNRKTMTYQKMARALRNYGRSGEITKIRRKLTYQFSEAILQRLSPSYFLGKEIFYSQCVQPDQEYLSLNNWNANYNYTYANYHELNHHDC
Procedure, shortened: as §1

ELF4 = ELF4 (Homo sapiens, UniProt Q99607 1-663); details: protein: recombinant; tags: N-terminal GST; dsDNA, one strand shown
Procedure, shortened: as §1

ELK4 = biological target: T9, ELK4 (Homo sapiens, UniProt P28324-2 1-405); details: protein: recombinant; tags: N-terminal GST; dsDNA, one strand shown
T9 sequence: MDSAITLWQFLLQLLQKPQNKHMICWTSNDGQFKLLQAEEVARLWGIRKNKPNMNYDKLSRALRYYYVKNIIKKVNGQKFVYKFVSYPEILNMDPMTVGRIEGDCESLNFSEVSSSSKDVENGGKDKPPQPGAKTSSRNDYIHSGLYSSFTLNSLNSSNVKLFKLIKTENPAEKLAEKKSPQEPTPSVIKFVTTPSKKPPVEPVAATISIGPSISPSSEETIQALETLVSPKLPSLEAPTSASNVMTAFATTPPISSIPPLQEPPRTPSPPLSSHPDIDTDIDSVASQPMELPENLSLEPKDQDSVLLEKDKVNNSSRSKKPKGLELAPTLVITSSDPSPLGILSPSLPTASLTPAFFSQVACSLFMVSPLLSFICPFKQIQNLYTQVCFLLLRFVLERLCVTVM
Procedure, shortened: as §1

ETV2 = biological target: T10, ETV2 (Homo sapiens, UniProt O00321 1-342); details: protein: recombinant; tags: N-terminal GST; dsDNA, one strand shown
T10 sequence: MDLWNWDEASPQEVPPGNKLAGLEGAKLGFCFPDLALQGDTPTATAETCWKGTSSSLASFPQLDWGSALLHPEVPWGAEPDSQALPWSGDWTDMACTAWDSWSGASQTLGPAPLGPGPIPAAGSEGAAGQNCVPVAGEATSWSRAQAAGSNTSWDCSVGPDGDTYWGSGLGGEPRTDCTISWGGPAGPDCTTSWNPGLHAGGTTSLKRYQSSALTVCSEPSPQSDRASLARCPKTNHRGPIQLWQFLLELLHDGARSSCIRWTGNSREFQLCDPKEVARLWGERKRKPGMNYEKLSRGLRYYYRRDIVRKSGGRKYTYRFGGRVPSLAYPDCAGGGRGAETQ
Procedure, shortened: as §1

ELF3 = biological target: T11, ELF3 (Homo sapiens, UniProt P78545 1-371); details: protein: recombinant; tags: N-terminal GST; dsDNA, one strand shown
T11 sequence: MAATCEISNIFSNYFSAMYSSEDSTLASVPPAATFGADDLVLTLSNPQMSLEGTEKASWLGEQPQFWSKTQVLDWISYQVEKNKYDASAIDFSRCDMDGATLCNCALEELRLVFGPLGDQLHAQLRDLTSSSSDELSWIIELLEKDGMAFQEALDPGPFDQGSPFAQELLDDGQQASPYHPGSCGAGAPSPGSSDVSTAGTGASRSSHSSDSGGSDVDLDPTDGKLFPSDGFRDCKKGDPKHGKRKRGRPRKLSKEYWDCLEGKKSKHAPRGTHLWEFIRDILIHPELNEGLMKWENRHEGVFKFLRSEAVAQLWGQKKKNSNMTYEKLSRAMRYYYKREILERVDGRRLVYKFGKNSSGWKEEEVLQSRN
Procedure, shortened: as §1

CRX = CRX (Homo sapiens, UniProt O43186 1-299); details: protein: recombinant; tags: N-terminal GST; dsDNA, one strand shown
Procedure, shortened: as §1

ETV1 = ETV1 (Homo sapiens, UniProt P50549 1-477); details: protein: recombinant; tags: N-terminal GST; dsDNA, one strand shown
Procedure, shortened: as §1

Sequence of SPIB (Q01892 whole entry): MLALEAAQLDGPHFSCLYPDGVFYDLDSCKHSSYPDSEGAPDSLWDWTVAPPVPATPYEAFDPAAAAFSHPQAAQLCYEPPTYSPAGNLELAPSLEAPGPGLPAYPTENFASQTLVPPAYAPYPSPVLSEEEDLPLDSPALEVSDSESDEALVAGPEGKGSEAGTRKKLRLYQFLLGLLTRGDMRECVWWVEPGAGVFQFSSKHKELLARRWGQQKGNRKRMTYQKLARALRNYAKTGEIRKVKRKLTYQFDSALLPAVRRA
Sequence of ELF1 (P32519 whole entry): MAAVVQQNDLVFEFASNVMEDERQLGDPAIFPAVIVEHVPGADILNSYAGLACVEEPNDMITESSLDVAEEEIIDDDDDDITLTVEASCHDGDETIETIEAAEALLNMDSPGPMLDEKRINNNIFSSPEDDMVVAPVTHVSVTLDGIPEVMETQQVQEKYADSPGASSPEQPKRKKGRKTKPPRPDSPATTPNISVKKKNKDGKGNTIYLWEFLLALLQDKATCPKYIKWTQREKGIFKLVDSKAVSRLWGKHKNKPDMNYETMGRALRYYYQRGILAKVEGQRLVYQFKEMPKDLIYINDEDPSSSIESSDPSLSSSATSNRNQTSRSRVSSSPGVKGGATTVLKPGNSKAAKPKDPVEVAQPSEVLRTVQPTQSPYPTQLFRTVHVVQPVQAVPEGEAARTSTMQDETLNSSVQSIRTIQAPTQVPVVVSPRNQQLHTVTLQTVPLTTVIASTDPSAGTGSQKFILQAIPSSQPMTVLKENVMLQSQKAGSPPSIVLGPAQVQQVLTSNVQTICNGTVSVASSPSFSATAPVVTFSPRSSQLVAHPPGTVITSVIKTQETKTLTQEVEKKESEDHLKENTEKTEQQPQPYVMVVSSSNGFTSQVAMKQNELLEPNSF
Sequence of ETV1 (P50549 whole entry): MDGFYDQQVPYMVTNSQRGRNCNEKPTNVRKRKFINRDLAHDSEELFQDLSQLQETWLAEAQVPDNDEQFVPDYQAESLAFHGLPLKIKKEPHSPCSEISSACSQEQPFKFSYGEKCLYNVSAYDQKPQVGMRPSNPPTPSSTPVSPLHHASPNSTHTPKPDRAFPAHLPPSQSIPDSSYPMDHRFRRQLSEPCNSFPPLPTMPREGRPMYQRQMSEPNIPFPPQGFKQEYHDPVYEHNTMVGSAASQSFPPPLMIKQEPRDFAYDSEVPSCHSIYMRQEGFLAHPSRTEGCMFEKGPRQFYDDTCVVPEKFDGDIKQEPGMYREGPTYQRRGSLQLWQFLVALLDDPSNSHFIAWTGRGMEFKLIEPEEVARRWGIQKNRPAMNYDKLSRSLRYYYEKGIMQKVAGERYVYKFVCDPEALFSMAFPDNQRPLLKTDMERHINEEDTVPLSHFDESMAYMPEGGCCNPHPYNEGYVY
Sequence of ETV5 (P41161 whole entry): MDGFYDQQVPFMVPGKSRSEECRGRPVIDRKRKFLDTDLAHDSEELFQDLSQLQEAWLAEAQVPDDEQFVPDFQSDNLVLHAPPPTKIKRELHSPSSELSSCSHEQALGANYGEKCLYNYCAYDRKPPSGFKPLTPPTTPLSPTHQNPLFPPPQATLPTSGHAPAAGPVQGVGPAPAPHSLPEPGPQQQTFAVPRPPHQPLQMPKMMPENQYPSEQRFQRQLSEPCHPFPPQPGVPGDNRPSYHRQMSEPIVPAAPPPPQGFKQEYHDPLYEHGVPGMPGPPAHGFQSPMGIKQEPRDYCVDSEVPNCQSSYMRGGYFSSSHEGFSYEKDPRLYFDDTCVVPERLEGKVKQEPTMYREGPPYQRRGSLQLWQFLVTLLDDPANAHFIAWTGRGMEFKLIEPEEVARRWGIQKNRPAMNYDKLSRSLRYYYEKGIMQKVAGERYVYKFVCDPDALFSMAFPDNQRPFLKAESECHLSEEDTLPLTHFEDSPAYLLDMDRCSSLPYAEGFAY
Sequence of HSF1 (Q00613 whole entry): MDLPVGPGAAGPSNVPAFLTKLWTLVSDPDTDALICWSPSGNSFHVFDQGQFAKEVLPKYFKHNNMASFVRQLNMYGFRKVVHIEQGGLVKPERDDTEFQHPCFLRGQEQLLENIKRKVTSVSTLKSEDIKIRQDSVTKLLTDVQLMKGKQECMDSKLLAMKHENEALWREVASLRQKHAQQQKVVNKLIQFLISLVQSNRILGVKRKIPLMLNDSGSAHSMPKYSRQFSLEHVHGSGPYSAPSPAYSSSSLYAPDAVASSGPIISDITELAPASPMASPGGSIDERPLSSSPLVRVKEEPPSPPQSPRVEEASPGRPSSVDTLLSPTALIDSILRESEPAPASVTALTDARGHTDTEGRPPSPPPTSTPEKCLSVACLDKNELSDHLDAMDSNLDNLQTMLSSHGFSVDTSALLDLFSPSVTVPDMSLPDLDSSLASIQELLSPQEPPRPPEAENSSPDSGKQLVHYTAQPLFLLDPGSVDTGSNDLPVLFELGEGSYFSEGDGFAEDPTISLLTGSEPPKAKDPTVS
Sequence of CRX (O43186 whole entry): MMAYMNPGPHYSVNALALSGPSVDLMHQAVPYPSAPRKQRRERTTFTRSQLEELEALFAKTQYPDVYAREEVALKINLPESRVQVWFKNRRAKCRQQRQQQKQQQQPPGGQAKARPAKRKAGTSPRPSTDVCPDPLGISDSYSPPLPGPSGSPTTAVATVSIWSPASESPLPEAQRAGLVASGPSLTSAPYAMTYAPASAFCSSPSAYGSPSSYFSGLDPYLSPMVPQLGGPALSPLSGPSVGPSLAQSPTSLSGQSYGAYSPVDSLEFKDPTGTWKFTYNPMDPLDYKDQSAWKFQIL
Sequence of ELF4 (Q99607 whole entry): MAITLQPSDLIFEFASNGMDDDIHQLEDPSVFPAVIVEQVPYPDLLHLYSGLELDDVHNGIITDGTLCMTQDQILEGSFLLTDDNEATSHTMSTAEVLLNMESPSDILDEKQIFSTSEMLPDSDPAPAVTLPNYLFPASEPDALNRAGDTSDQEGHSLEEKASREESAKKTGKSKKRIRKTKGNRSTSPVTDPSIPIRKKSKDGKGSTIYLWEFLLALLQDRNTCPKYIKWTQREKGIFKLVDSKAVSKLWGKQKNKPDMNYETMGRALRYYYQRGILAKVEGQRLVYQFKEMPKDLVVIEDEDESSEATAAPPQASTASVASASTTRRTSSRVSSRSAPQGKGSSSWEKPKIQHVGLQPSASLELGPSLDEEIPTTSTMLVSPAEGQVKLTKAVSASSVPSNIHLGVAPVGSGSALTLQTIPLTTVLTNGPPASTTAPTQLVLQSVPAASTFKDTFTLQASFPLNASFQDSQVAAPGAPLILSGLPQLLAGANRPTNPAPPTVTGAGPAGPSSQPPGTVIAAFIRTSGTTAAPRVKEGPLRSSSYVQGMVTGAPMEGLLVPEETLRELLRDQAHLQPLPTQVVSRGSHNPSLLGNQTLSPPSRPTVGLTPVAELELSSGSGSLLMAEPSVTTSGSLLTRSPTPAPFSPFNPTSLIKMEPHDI

In the case of GTTAAC, the binding signal (FLI1) is reported as 1.04 fold enrichment (6-mer frequency, TF over GST control), the binding signal (ELK1) is reported as 1.22 fold enrichment (6-mer frequency, TF over GST control) and the binding signal (GABPA) is reported as 1.13 fold enrichment (6-mer frequency, TF over GST control). For the same sequence, the binding signal (ERG) was 1.15 fold enrichment (6-mer frequency, TF over GST control), the binding signal (ELF1) was 1.14 fold enrichment (6-mer frequency, TF over GST control) and the binding signal (EHF) was 1.11 fold enrichment (6-mer frequency, TF over GST control). The binding signal (SPI1) was 1.15 fold enrichment (6-mer frequency, TF over GST control), the binding signal (SPIB) was 1.12 fold enrichment (6-mer frequency, TF over GST control) and the binding signal (ELK3) was 1.23 fold enrichment (6-mer frequency, TF over GST control). The binding signal (FEV) was 1.18 fold enrichment (6-mer frequency, TF over GST control), the binding signal (ETV5) was 1.19 fold enrichment (6-mer frequency, TF over GST control) and the binding signal (HSF1) was 1.02 fold enrichment (6-mer frequency, TF over GST control). The binding signal (SPIC) was 1.11 fold enrichment (6-mer frequency, TF over GST control), the binding signal (ELF4) was 1.19 fold enrichment (6-mer frequency, TF over GST control) and the binding signal (ELK4) was 1.25 fold enrichment (6-mer frequency, TF over GST control). For the same sequence, the binding signal (ETV2) was 1.2 fold enrichment (6-mer frequency, TF over GST control), the binding signal (ELF3) was 1.21 fold enrichment (6-mer frequency, TF over GST control) and the binding signal (CRX) was 1.15 fold enrichment (6-mer frequency, TF over GST control). The binding signal (ETV1) was 1.2 fold enrichment (6-mer frequency, TF over GST control).
